The record followed here is a collection of fitness landscapes (doi:10.1126/science.1257360).

Sequences and labels used below:
B1: PhoQ; a variant is named by its letters at X, in order, P23837 (parent)
chain: MKKLLRLFFPLSLRVRFLLATAAVVLVLSLAYGMVALIGYSVSFDKTTFRLLRGESNLFYTLAKWENNKLHVELPENIDKQSPTMTLIYDENGQLLWAQRDVPWLMKMIQPDWLKSNGFHEIEADVNDTSLLLSGDHSIQQQLQEVREDDDDAEMTHSVAVNVYPATSRMPKLTIVVVDTIPVELKSSYMVWSWFIYVLSANLLLVIPLLWVAAWWSLRPIEALAKEVRELEEHNRELLNPATTRELTSLVRNLNRLLKSERERYDKYRTTLTDLTHSLKTPLXXLQXXLRSLRSEKMSVSDAEPVMLEQISRISQQIGYYLHRASMRGGTLLSRELHPVAPLLDNLTSALNKVYQRKGVNISLDISPEISFVGEQNDFVEVMGNVLDNACKYCLEFVEISARQTDEHLYIVVEDDGPGIPLSKREVIFDRGQRVDTLRPGQGVGLAVAREITEQYEGKIVAGESMLGGARMEVIFGRQHSAPKDE

The full ranking holds about 140,000 sequences; the median of “enrichment ratio after two sorts for PhoP signalling” is about 0, and the highest 2% start at about 11. This is one part of a sample in which the highest values are shown more often than they occur.

Variants of B1 are the subject of this experiment. The experiment is described as follows: enrichment ratio after two sorts for PhoP signalling (ratio (wild type AVST 3.29)); higher = more functional. The conditions noted are these: with PhoP (E. coli).
On to EAPV, for which the enrichment ratio was at most 0.25.
The same measure for PSRQ: at most 0.25.
On to MGCC, for which the enrichment ratio is at most 0.25.
The same measure for VYFN: at most 0.25; for VGPY: at most 0.25; for LCTR: at most 0.25.
To TDWT belongs 25.1; to KSWT, at most 0.25.
To SPWT belongs at most 0.25; to HPWT, at most 0.25.
On to ADWT, for which the enrichment ratio is at most 0.25.
As for SLWT, the enrichment ratio was at most 0.25.
To TEWT belongs 12.8.
LRWT: the enrichment ratio is at most 0.25.
The same measure for RLWT: at most 0.25; for LLWT: at most 0.25.
To LEWT belongs 12.5.
With SEWT, the enrichment ratio amounted to 13.2.
To MNIK belongs at most 0.25; to LKPQ, at most 0.25; to MYHS, at most 0.25.
The same measure for LAEQ: at most 0.25; for KQHW: at most 0.25; for LWPI: at most 0.25.
The same measure for IYVA: at most 0.25.
As for RPSC, the enrichment ratio was at most 0.25.
In the case of GEHV, the enrichment ratio was at most 0.25.
The same measure for YVEW: at most 0.25.
To RVGM belongs at most 0.25; to TGSL, 16.8.
To VLSL belongs 0.415.
Take GLSL: the enrichment ratio was 11.5.
The same measure for GLSK: at most 0.25.
The same measure for WISL: at most 0.25.
The same measure for SLSL: 10.7; for TLSL: 15.8.
Turning to NISL, the enrichment ratio is 0.771.
To NGSL belongs at most 0.25.
As to GGSL, the enrichment ratio amounted to 3.4.
The same measure for GDSL: at most 0.25; for TISL: 19.4.
The same measure for WCCL: at most 0.25.
For the variant HISH, the enrichment ratio was at most 0.25.
To VTMH belongs at most 0.25; to AIRA, at most 0.25; to TVSY, 10.4.
To MVVG belongs at most 0.25.
The same measure for YGHF: at most 0.25.
NVSL: the enrichment ratio was at most 0.25.
In the case of SGSL, the enrichment ratio worked out at 11.8.
To NASL belongs at most 0.25; to KASL, at most 0.25; to TVSL, 14.4.
To SPSL belongs at most 0.25; to TASL, 15.1; to YWEI, at most 0.25.
The same measure for PCWT: at most 0.25; for HICM: at most 0.25.
DTPM: the enrichment ratio is at most 0.25.
With STCQ, the enrichment ratio is 15.3.
To GECS belongs 7.23; to FGCI, 7.38.
GECQ: the enrichment ratio stood at 17.
The same measure for RGCQ: at most 0.25; for FGCQ: 13.2.
The same measure for SPCQ: at most 0.25.
Regarding FGCS, the enrichment ratio is at most 0.25.
Consider NGCQ, for which the enrichment ratio is at most 0.25.
Take TGCQ: the enrichment ratio was 13.9.
The same measure for GECI: 7.86.
The same measure for SQCQ: 3.73; for WIRR: at most 0.25; for DKPL: at most 0.25.
The same measure for LNCS: at most 0.25; for HHGV: at most 0.25.
In the case of NSRQ, the enrichment ratio is at most 0.25.
The same measure for LTKK: at most 0.25; for ARTW: at most 0.25; for SHKM: at most 0.25.
The same measure for ACGT: 4.5; for HFGF: at most 0.25.
To MLHA belongs at most 0.25; to DTCQ, at most 0.25.
As to TTCQ, the enrichment ratio stood at 18.9.
Turning to GNCQ, the enrichment ratio amounted to 12.1.
The same measure for GECL: 5.03.
To YTCQ belongs 1.7; to GECV, 16.3.
For GTCQ, the enrichment ratio worked out at 13.4.
To GECA belongs 1.47.
The same measure for MTCQ: at most 0.25; for GNHP: at most 0.25; for GICQ: 10.3.
With ITCQ, the enrichment ratio is at most 0.25.
Take MPVD: the enrichment ratio is at most 0.25.
To LRSS belongs at most 0.25; to QFGG, at most 0.25.
To YYIN belongs at most 0.25; to IIQY, at most 0.25.
To NRIW belongs at most 0.25; to HQPD, at most 0.25; to YMHI, at most 0.25.
Take FYKD: the enrichment ratio was at most 0.25.
To HRDN belongs at most 0.25; to QQHS, at most 0.25.
The same measure for YSME: 1.23; for MDWD: at most 0.25.
Turning to FRMF, the enrichment ratio was at most 0.25.
The same measure for GGCQ: 13.2; for GHCQ: at most 0.25; for NICQ: at most 0.25.
The same measure for LNMQ: at most 0.25.
The same measure for NCQG: at most 0.25; for NWCN: at most 0.25.
As to NALL, the enrichment ratio worked out at 5.99.
The same measure for KALL: at most 0.25; for TALL: 12.
The same measure for IALI: 9.02.
To KALQ belongs at most 0.25; to YACN, at most 0.25.
Take NALQ: the enrichment ratio was at most 0.25.
To TACN belongs 13; to TALQ, 15.2.
Turning to TADK, the enrichment ratio was at most 0.25.
Take TALI: the enrichment ratio was 18.1.
The same measure for PICT: at most 0.25.
The same measure for DTQQ: at most 0.25; for VDFR: at most 0.25; for SNNF: 6.15.
The same measure for GFIP: at most 0.25; for GLMF: 1.04.
FESF: the enrichment ratio is at most 0.25.
The same measure for AAEK: at most 0.25.
To QIFT belongs at most 0.25; to TALC, 20.9.
The same measure for TALA: 13.8; for TALT: 9.61.
In the case of KALC, the enrichment ratio was at most 0.25.
To EALN belongs at most 0.25; to TAQN, at most 0.25.
The same measure for TALS: 10.9; for IALC: 1.46.
TALN: the enrichment ratio was found to be 18.9.
To MHGF belongs at most 0.25; to YMMK, at most 0.25.
To QQSN belongs at most 0.25; to NNFF, at most 0.25.
To VDVG belongs at most 0.25; to FFRS, at most 0.25.
In the case of FHDF, the enrichment ratio was at most 0.25.
To MQYS belongs 6.75; to QTFE, at most 0.25; to SEKM, at most 0.25.
